# Screening results (PubChem)
# DT40 TDP1 CPT – DT40-hTDP1 cell growth loss with CPT; actives 12% (n = 420,000); chicken DT40 Tdp1-/-;hTDP1 cells + 20 nM CPT, ATP luminescence, 48 h; Potency, µM (series often up to 46.2 µM), most hits filed as inhibitors; AID 686979; also: nearly all actives have a fitted effect of over 55% in size
#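 Cell growth measured by CellTiter-Glo luminescence after a minimum 48 h, 37 C compound exposure with 20 nM CPT in Tdp1-knockout DT40 cells stably expressing hTDP1, seeded 400/well; qHTS titration format.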
# TDP1 cell noCPT – qHTS for Inhibitors of human tyrosyl-DNA phosphodiesterase 1 (TDP1): qHTS in cells in absence of CPT; actives 15% (n = 420,000); DT40 Tdp1-/- hTDP1 cells, no CPT, ATP luminescence, 48 h; Potency, µM (titrated, usually from 46.2 µM), usual class: inhibitors; also: nearly all actives have a fitted effect of over 55% in size
#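 Luminescent ATP content (CellTiter-Glo) served as the growth readout. Knockout chicken DT40 cells expressing human TDP1 were exposed to compounds without camptothecin for a minimum 48 hr at 37 °C.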
# KB-V1 cytotox – KB-V1 MDR subline cytotoxicity; AID 1347076; actives 3.4% (n = 400,000); KB-V1 MDR cells viability, CellTiter-Glo, 72 h; Potency, µM (doses to about 46.1 µM), usual class: cytotoxic; also: nearly all actives have a fitted effect of over 60% in size
#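 Luminescent ATP read-out (CellTiter-Glo, 10 min) measures survival of drug-selected KB-V1 MDR cells after 72 h, 37 degrees C compound exposure. Medium: phenol-red-free DMEM, 10% FBS. Values from fitted concentration-response curves.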
# HT1080NT lethal – kills 2HG-producing HT-1080-NT fibrosarcoma cells; actives 1.6% (n = 360,000); Potency, µM (highest dose often 46.1 µM), most hits filed as cytotoxic; HT-1080-NT fibrosarcoma viability, CellTiter-Glo ATP luminescence, 48 h; AID 686970;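 also: NT is the 2HG producing partner of a matched IDH1 knockdown line; nearly all actives have a fitted effect of over 55% in size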
#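 A 48-hour cytotoxicity screen used HT-1080-NT cells plated 2 hours before compound delivery. ATP-based CellTiter-Glo luminescence measured viability, normalized to DMSO and no-cell controls.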
# KB-3-1 tox – KB-3-1 parental cell cytotoxicity | KB-3-1 viability, CellTiter-Glo ATP luminescence, 72 h | Potency, µM (doses to about 46.1 µM), most hits filed as cytotoxic | actives 1.4% (n = 400,000) | AID 1347075; also: nearly all actives have a fitted effect of over 60% in size
#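 KB-3-1 cells, DMEM (no phenol red) + 10% FBS; compound by pin transfer, 72 h, 37 °C. Readout: CellTiter-Glo luminescence after 10 min. Data normalized, curve-fitted.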
# HT1080 IDH1KD tx – toxicity to HT-1080 IDH1 knockdown cells (counter line); HT-1080 IDH1 knockdown viability, ATP luminescence, 48 h; Potency, µM (top dose mostly 46.1 µM), most hits filed as cytotoxic; actives 2% (n = 360,000)
#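 Using the IDH1-knockdown HT-1080 line run in the same batch and compound series as the NT line, viability after 48 h at 37 °C was determined by CellTiter-Glo luminescence and expressed as % activity.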
# A number is an active result; - = inactive; ? = inconclusive; . = no result given; [ ] = another dose, or the depositor's remark. In the library only some 19% were active in any assay of this set; here they are far more common. Calls follow the shape of the dose curve; as a rule, active = well fitted curve in the direction sought with a large enough effect; inconclusive = small, poorly fitted or top-dose-only effect, or another doubt; inactive = no such curve, though single readings can be large; an effect the other way counts as inactive or inconclusive.
SMILES,DT40 TDP1 CPT,TDP1 cell noCPT,KB-V1 cytotox,HT1080NT lethal,KB-3-1 tox,HT1080 IDH1KD tx
CCCCN(CC)CCNC(=O)c1c(C)oc2ncnc(N3CCOCC3)c12,-,-,-,.,-,.
O=C(CSc1nnc(-c2cccnc2)n1Cc1ccco1)c1ccc2ccccc2c1,?,?,14.6µM,-,-,-
COc1cc(OC)cc(-c2cc3nc(C)c(CCC(=O)Nc4nc(C)cs4)c(C)n3n2)c1,18µM,10µM,-,-,-,-
COc1ccc(C(=O)C[n+]2cc(Br)cc3ccccc32)cc1,?,22µM,-,.,-,.
Cc1cc(-c2ccnc(-n3ncc(C(=O)NCC4COCCO4)c3C3CC3)n2)c(C)s1 (stereo not given),9.2µM,6.51µM,.,.,.,.
CCOc1ccc(NS(=O)(=O)c2ccc(NC(=S)NC(=O)C(C)C)cc2)cc1,21µM,?,-,?,-,?
O=C(O)c1ccc(CNc2ncnc3nc[nH]c23)cc1,-,-,.,-,.,-
CCCCn1c(N)c(N(CCC(C)C)C(=O)C2CC(=O)N(c3ccc(OC)cc3OC)C2)c(=O)[nH]c1=O (stereo not given),-,-,-,-,-,-
CCS(=O)c1scc(-c2ccc(Cl)cc2)c1C#N (stereo not given),?,?,20.6µM,-,?,-
COc1ccc(CNC(=O)CN2CCC(NC(=O)c3ccc(OC)cc3)CC2)cc1,-,-,-,-,-,-
CN(CC(=O)Nc1ccccc1Cl)C(=O)COC(=O)c1ccc([N+](=O)[O-])s1,?,-,-,-,-,-
Cc1ccc(S(=O)(=O)Nc2ccc(Nc3nccn4c(-c5ccccc5Oc5ccccc5)cnc34)cc2)cc1,?,?,-,-,-,-
CCOC(=O)C(Cc1ccnc2ccccc12)=NO,?,?,-,14.6µM,-,-
O=C(NCCc1c[nH]c2ccc(Cl)cc12)c1cccnc1,?,21µM,?,-,-,-
COc1ccc(N2CCN(C(=O)c3ccc(N(C)S(=O)(=O)c4ccc(OC)cc4)cc3)CC2)cc1,?,16µM,?,-,?,-
O=c1c(Cc2ccccc2)c(O)ccn1Cc1ccco1,-,-,?,-,-,-
O=C(NCCc1ccccc1Cl)C1CCN(c2nc3ccccc3nc2C(F)(F)F)CC1,?,?,-,.,-,.
Cc1[nH]n(C(N)=S)c(=O)c1N=Nc1cccc(Cl)c1,?,?,-,-,-,-
CC(NC(=O)CSc1nc2ccc(N)cc2s1)c1ccccc1 (stereo not given),-,?,?,-,-,-
CC(=O)Nc1nonc1-c1nc2ccccc2n1Cc1ccccc1Br,16µM,15µM,-,.,?,.
CCN(C(=S)Nc1ccccc1F)C1CCCCC1,?,23µM,-,-,-,-
COc1ccc(S(=O)(=O)Nc2ccc(NC(C)=O)cc2)cc1,-,?,-,-[9.24 µM],-,-
Cc1ccc(S(=O)(=O)N2CCN(c3nc(CN4CCCC4)nc4sc(C)c(C)c34)CC2)cc1,?,?,-,-,-,-
CCn1c(=O)n(CC)c2cc(N3CCCCC3)c(NC(=O)Nc3cc(C)cc(C)c3)cc21,5.8µM,6.5µM,?,.,-,.
COc1ccc(C(=O)NCC2OCCc3ccccc32)cc1OC (stereo not given),-,-,-,-,-,-
CCOc1ccc(-c2oc3cc(Cl)ccc3c(=O)c2O)cc1OC,.,.,?,.,-,.
